KCNH2 3.1 block: blocks the human KCNH2 3.1 channel isoform; AID 720553; U2OS KCNH2 3.1, thallium flux FluxOr; stronger effect = lower value; activity change, % (tested at about 1.8 µM); 340,000 tested, 0.95% active;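 active = maximum activity change below -70%; inconclusive = maximum activity change from -70% to -50%; inactive = maximum activity change above -50%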;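 note: thallium influx rate constant from kinetic fluorescence after stimulation buffer; % is set by controls: 0 for no effect and ±100 for the full control effect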
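U2OS cells transduced with KCNH2 3.1 mutant virus (1.77 x 10^8 /mL, 4 h), plated overnight at 37 C, loaded 45 min with FluxOr dye plus Red40 quencher. Thallium flux rate constant from kinetic reads after stimulation buffer, normalised to controls.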
KB-3-1 cytotox: kills parental KB-3-1 adenocarcinoma cells; KB-3-1 viability, CellTiter-Glo ATP luminescence, 72 h; Potency, µM (titrated, usually from 46.1 µM), most hits filed as cytotoxic; 400,000 tested, 1.4% active; AID 1347075; note: potency is the fitted concentration of half-maximal effect; % is set by controls: 0 for no effect and ±100 for the full control effect; nearly all actives have a fitted effect of over 60% in size
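Parental KB-3-1 viability, qHTS format: 72 h compound exposure, 37 °C; CellTiter-Glo; media-only wells and DMSO plates as controls; concentration-effect fits on corrected data.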
MCF10A rereplic: DNA re-replication induction in MCF 10a cells | MCF 10A DNA re-replication, Hoechst nuclear intensity, 48 h | Potency, µM (series often up to 46.1 µM), inactives show at the top dose activity, positive = re-replication, actives largely listed as activators | 350,000 tested, 2.9% active | AID 624296; note: potency is the fitted concentration of half-maximal effect; % of control where 0% means no effect; nearly all actives have a fitted effect of over 50% in size
KCNH2 WT inh: KCNH2 (human, wildtype) channel inhibition | 340,000 tested, 0.37% active | U2OS, BacMam KCNH2, thallium flux FluxOr; stronger effect = lower value | AID 720551 | activity change, % at 1.84 µM;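 active = maximum activity change below -70%; inconclusive = maximum activity change between -70% and -50%; inactive = maximum activity change above -50%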; note: % is set by controls: 0 for no effect and ±100 for the full control effect
Target sequence (Q12809 whole entry, looked up): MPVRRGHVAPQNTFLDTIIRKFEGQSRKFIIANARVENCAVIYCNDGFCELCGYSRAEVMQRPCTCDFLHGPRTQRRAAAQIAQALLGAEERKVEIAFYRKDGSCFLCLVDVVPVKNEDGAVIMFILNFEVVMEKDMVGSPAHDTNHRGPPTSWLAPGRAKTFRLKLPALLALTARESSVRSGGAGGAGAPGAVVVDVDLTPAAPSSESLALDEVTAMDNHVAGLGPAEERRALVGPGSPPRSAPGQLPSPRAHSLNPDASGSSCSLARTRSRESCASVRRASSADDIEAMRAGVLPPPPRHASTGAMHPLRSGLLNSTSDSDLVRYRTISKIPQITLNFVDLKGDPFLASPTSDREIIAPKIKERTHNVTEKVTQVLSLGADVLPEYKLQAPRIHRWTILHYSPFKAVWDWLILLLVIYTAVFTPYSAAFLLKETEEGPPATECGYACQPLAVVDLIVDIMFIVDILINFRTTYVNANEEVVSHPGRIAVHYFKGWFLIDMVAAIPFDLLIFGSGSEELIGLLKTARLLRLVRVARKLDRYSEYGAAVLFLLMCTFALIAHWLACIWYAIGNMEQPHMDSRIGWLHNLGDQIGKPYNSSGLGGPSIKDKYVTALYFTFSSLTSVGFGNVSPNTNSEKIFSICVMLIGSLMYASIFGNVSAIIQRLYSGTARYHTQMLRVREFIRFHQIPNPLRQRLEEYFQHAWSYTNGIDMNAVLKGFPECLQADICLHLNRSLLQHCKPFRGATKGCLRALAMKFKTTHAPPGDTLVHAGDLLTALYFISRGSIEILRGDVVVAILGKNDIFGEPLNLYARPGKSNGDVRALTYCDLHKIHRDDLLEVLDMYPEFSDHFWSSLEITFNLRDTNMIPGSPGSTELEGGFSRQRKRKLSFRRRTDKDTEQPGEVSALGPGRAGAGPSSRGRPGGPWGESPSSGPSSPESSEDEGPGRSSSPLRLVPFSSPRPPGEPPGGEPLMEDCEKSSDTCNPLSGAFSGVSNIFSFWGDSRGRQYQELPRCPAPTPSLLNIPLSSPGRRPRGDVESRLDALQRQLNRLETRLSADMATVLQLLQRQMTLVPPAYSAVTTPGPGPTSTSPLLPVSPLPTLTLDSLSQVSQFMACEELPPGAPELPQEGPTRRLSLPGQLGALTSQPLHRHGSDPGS
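U2OS cells were transduced with wild-type KCNH2 virus (2.03 x 10^8 / mL) for 4 h at room temperature, then cultured overnight at 37 C. Thallium flux was read with FluxOr dye. Rate constants were normalized to DMSO controls.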
SW480 rerep: inducers of DNA re-replication in SW480 colon cancer cells; AID 624297; Potency, µM (doses to about 46.1 µM), inactives show at the highest dose re-replication activation, usual class: activators; 340,000 tested, 1.8% active; SW480 DNA re-replication, Hoechst DNA content imaging, 48 h; note: potency is the fitted concentration of half-maximal effect; % of control where 0% means no effect; nearly all actives have a fitted effect of over 55% in size
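Per well, 250 cells were exposed to pinned compound for 48 hr. Nuclear DNA was visualised with Hoechst (40 min, 37 C) and total object intensity recorded by fluorescence scanning.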
KB-V1 MDR tox: kills drug-selected multidrug resistant KB-V1 cells | KB-V1 MDR cells viability, CellTiter-Glo, 72 h | Potency, µM (highest dose often 46.1 µM), usual class: cytotoxic | 400,000 tested, 3.4% active | AID 1347076; note: potency is the fitted concentration of half-maximal effect; % is set by controls: 0 for no effect and ±100 for the full control effect; nearly all actives have a fitted effect of over 60% in size
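In this primary screen, KB-V1 cells overexpressing P-gp are incubated with library compounds (lowest to highest concentration) for 72 h at 37 degrees C before a luminescent ATP viability read.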
Active calls of the source: *; i = inactive; ? = inconclusive; . = no result given; [ ] = another dose, or the depositor's remark. The list is not random: actives were taken first. Their share in the collection is about 7.6%. Unless noted, calls come from the whole dose curve; as a rule, active = well fitted curve in the direction sought with a large enough effect; inconclusive = small, poorly fitted or top-dose-only effect, or another doubt; inactive = no such curve, though single readings can be large; an effect the other way counts as inactive or inconclusive.

SMILES	KCNH2 3.1 block	KB-3-1 cytotox	MCF10A rereplic	KCNH2 WT inh	SW480 rerep	KB-V1 MDR tox
COc1ccc(C2=Nn3c(nnc3-c3ccco3)SC2)cc1OC	-2	i	53%[0.0737 µM]	4	-28%	?
CCc1cc2c(=O)[nH]c(-c3ccccn3)nc2s1	3	12µM*	12µM*	-1	6.5µM*	?
COC(=O)c1ccccc1NC(=O)Cn1cnc2c(cnn2-c2ccccc2)c1=O	-2	i	-7%	-11	-5%	6.5µM*
COc1ccc(C2NC(=O)c3ccccc3N2)cc1OC (stereo not drawn)	18	i	?	2	-7%	i
O=C(CN1C(=O)COc2ccccc21)N(Cc1ccccc1)Cc1ccccn1	-18	i	-3%	-23	1%	15µM*
CCC(=O)c1ccc2c(c1)N(CCCN1CCN(CCO)CC1)c1ccccc1S2	.	.	33µM*	.	?	.
O=C(NNC(=O)c1cccc2ccccc12)c1ccccc1O	-41	?	-41%	10	7.3µM*	i
Cc1ccc(C(=O)c2ccccc2C(=O)OCC(=O)Nc2cccc([N+](=O)[O-])c2)cc1	-14	i	18%	0	2%	23µM*
Cc1ccc(N(C)S(=O)(=O)c2cccc(C(=O)Nc3ccc(N4CCOCC4)cc3)c2)cc1	-2	?	18%	-11	7%	?
CN1CCN(c2cccc(Nc3nn4c(=O)c5ccccc5nc4s3)c2)CC1	.	i	.	.	.	i
Cc1ccccc1-c1cc(C(=O)NCc2ccc(OC(F)(F)F)cc2)n(CC2CC(c3cccnc3)=NO2)n1 (stereo not drawn)	-2	i	27%	6	-3%	i
CCN(CC)C(=O)Oc1ccc(Br)cc1C(=O)Nc1ccc(F)cc1F	4	i	6%	6	2%	i
COc1ccc(C(=O)Oc2ccc(C(=S)N3CCOCC3)cc2)cc1	-6	?	0%	1	-3%	i
COc1cc(OC)c(NC(=O)Nc2c(C)n(C)n(-c3ccccc3)c2=O)cc1Cl	.	i	.	.	.	i
O=C1c2ccccc2C(=O)N1CCc1c[nH]c2ccccc12	11	i	24%	.	-81%	?
Cc1ccc(-n2ncc3c(=O)n(CC(=O)Nc4cccc(Cl)c4)cnc32)cc1C	-83*	i	-5%	6	3%	i
O=C(O)COc1ccc2oc3c(c2c1)CCCC3	-20	i	2.1µM*	-1	-25%	i
C[C@H]1CN(S(=O)C(C)(C)C)[C@@H](CCO)/C1=C\c1ccccc1 (stereo partly drawn)	4	i	-4%	-2	-36%	i
O=C(NC1CC1)c1ccc2nc([C@H]3C[C@H](O)[C@@H](CO)O3)[nH]c2c1	.	i	.	.	.	i
Cc1ccc2cc(C#N)c(N3CCCN(C(=S)NCCCN(C)C)CC3)nc2c1	2	?	3.7µM*	4	23µM*	i
CCc1ccc(-c2cc3c(=O)n(CC(=O)NCCN4CCCCC4C)nc(C)n3n2)cc1 (stereo not drawn)	-22	?	?	22	18µM*	i
COCCn1c(SCC(=O)Nc2cccc(S(N)(=O)=O)c2)nc2ccccc21	-4	i	2%	6	0%	i
O=C(CCN1C(=O)c2ccccc2S1(=O)=O)Nc1ccc(Cl)cc1	-84*	i	0%	5	7%	i
O=c1c2ccccc2nc(/C=C/c2ccccc2)n1CCc1ccccc1	-22	i	-3%	-13	0%	i
COc1cc(-c2noc(C)c2-c2ccc(N(C)C)nc2)cc(OC)c1OC	12	0.0065µM*	?	3	0.29µM*	0.21µM*
Cc1nc2nc(-c3ccc(Cl)cc3Cl)nn2c(C)c1CCC(=O)Nc1ccc(F)cc1	.	i	.	.	.	i

Screens as filed in PubChem BioAssay.
